This is an account of results in PubChem BioAssay (NCI).

A short description of assay [1]: NCI Yeast Anticancer Drug Screen. Data for the rad50 strain (AID 155).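 Further: 0% = growth of vehicle-only cultures of the same strain.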 To be noted: S. cerevisiae rad50 strain growth inhibition, hits give high values. The essentials: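 Growth of the mutant yeast was measured after compound exposure and referenced to vehicle-treated cultures.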
A short description of assay [2]: NCI Yeast Anticancer Drug Screen. Data for the mec2-1 strain (AID 157). To be noted: S. cerevisiae mec2-1 strain, hits give high values. The essentials:
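Cells of the genetically defined mec2-1 yeast strain are incubated with test compound. Inhibition of growth is calculated against vehicle-treated controls.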

Assay [3] in a line: NCI Yeast Anticancer Drug Screen. Data for the sgs1 mgt1 strain (AID 161).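 Further: 0% = growth of cultures given vehicle only.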 As to conditions: S. cerevisiae sgs1 mgt1 strain, hits give high values. The essentials: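 Mutant yeast exposed to compound; growth scored against vehicle-only wells.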
Assay [4] is described as follows: NCI Yeast Anticancer Drug Screen. Data for the cln2 rad14 strain (AID 165).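 Further: 0% = growth equal to vehicle treated cultures.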 To be noted: S. cerevisiae cln2 rad14 strain, hits give high values. The essentials: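 The screen exposed genetically defined yeast (cln2 rad14) to test compounds and scored growth inhibition relative to vehicle-treated controls.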
A short description of assay [5]: NCI Yeast Anticancer Drug Screen. Data for the bub3 strain (AID 167). As to conditions: S. cerevisiae bub3 mutant strain, hits give high values. The essentials: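 Whole-cell yeast assay. The mutant strain was incubated with compounds, and growth inhibition was determined by comparison with vehicle-treated cells.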
Assay [6] is described as follows: NCI Yeast Anticancer Drug Screen. Data for the mlh1 rad18 strain (AID 175). As to conditions: S. cerevisiae mlh1 rad18 strain growth inhibition, hits give high values. The essentials:
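Compound-treated yeast growth, normalised to vehicle controls. Strain bears defined DNA repair mutations.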

Where [7] appears, read: at 5.0 µM (retest, dose inferred, filed as 0.5).
Setting [8] is: at 50.0 µM (retest, dose inferred, filed as 5.0).

About 79,000 compounds went through this panel and 15% of them were active in at least one assay; those are over-represented in the sample as a whole. A number with no mark means an inactive call. Activity calls are given as the source filed them. No stated cut-off is given here; in the data, active means growth inhibition above about 70%; inactive means the rest.

With `CNC(=O)N(C1=NCC(C)S1)c1ccc(C)c(C)c1` (stereo unspecified), the growth inhibition in assay [1] (setting [7]) was -13%; in assay [1] (setting [8]), 97% (active); in assay [1] (at 50.0 µM), 63.9%; in assay [2] (setting [7]) it was -21%; in assay [2] (setting [8]) it was 98% (active); in assay [2] (at 50.0 µM) it was 74.9% (active). Further, the growth inhibition in assay [3] (setting [7]) is -36%; in assay [3] (setting [8]), 95% (active); in assay [3] (at 50.0 µM) it was 71.8% (active); in assay [4] (setting [7]), -17%; in assay [4] (setting [8]), 76% (active); in assay [4] (at 50.0 µM), 57.2%. Moreover, the growth inhibition was -22% in assay [5] (setting [7]); 98% (active) in assay [5] (setting [8]); 79.2% (active) in assay [5] (at 50.0 µM); -17% in assay [6] (setting [7]); 89% (active) in assay [6] (setting [8]); 69% in assay [6] (at 50.0 µM).
For `[Br][Pt+2][Br].[NH-]c1cccc(I)c1.[NH-]c1cccc(I)c1`, the growth inhibition in assay [1] (setting [7]) is 2%; in assay [1] (setting [8]) it was 60%; in assay [1] (at 50.0 µM), 39.5%; in assay [2] (setting [7]), 1%; in assay [2] (setting [8]), 31%; in assay [2] (at 50.0 µM), 22.2%. Besides, the growth inhibition is 8% in assay [3] (setting [7]); 39% in assay [3] (setting [8]); 30.8% in assay [3] (at 50.0 µM); -1% in assay [4] (setting [7]); 27% in assay [4] (setting [8]); 12.6% in assay [4] (at 50.0 µM). Besides, the growth inhibition in assay [5] (setting [7]) was 1%; in assay [5] (setting [8]), -5%; in assay [5] (at 50.0 µM) it was 3.25%; in assay [6] (setting [7]), 5%; in assay [6] (setting [8]) it was 81% (active); in assay [6] (at 50.0 µM) it was 88.8% (active).
Consider `CCN(CC)CCOc1ccc(C(=C2CCCCC2)c2ccc(OCCN(CC)CC)cc2)cc1`, for which the growth inhibition in assay [1] (setting [7]) is 34%; in assay [1] (setting [8]) it was 34%; in assay [1] (at 50.0 µM) it was 84.8% (active); in assay [2] (setting [7]), 31%; in assay [2] (setting [8]), 31%; in assay [2] (at 50.0 µM), 41%. The growth inhibition in assay [3] (setting [7]) is 31%; in assay [3] (setting [8]) it was 31%; in assay [3] (at 50.0 µM), 89.1% (active); in assay [4] (setting [7]) it was 31%; in assay [4] (setting [8]), 31%; in assay [4] (at 50.0 µM) it was 77% (active). The growth inhibition was 31% in assay [5] (setting [7]); 31% in assay [5] (setting [8]); 76.8% (active) in assay [5] (at 50.0 µM); 28% in assay [6] (setting [7]); 28% in assay [6] (setting [8]); 78.5% (active) in assay [6] (at 50.0 µM).
Turning to `CCOC(=O)CCC(=O)Oc1ccc2c(c1OC(=O)CCC(=O)OCC)C(=O)c1ccccc1C2=O`, the growth inhibition is 25% in assay [1] (setting [7]); 97% (active) in assay [1] (setting [8]); 87.5% (active) in assay [1] (at 50.0 µM); 11% in assay [2] (setting [7]); 97% (active) in assay [2] (setting [8]); 78.8% (active) in assay [2] (at 50.0 µM). In addition, the growth inhibition in assay [3] (setting [7]) is 50%; in assay [3] (setting [8]) it was 98% (active); in assay [3] (at 50.0 µM) it was 83% (active); in assay [4] (setting [7]) it was 13%; in assay [4] (setting [8]), 97% (active); in assay [4] (at 50.0 µM) it was 66%. In addition, the growth inhibition in assay [5] (setting [7]) was 8%; in assay [5] (setting [8]), 96% (active); in assay [5] (at 50.0 µM), 60.5%; in assay [6] (setting [7]) it was 22%; in assay [6] (setting [8]), 97% (active); in assay [6] (at 50.0 µM), 95% (active).
On to `c1ccc2c(c1)CCN2CCc1c[nH]c2ccccc12`, for which the growth inhibition in assay [1] (setting [7]) is 0%; in assay [1] (setting [8]), 12%; in assay [1] (at 50.0 µM) it was 89.6% (active); in assay [2] (setting [7]) it was -5%; in assay [2] (setting [8]), -12%; in assay [2] (at 50.0 µM), 91.8% (active). Besides, the growth inhibition in assay [3] (setting [7]) was -10%; in assay [3] (setting [8]), 3%; in assay [3] (at 50.0 µM), 89.8% (active); in assay [4] (setting [7]) it was 23%; in assay [4] (setting [8]), 31%; in assay [4] (at 50.0 µM), 89.8% (active). Further, the growth inhibition in assay [5] (setting [7]) was -26%; in assay [5] (setting [8]), 43%; in assay [5] (at 50.0 µM) it was 89.3% (active); in assay [6] (setting [7]), -14%; in assay [6] (setting [8]), 21%; in assay [6] (at 50.0 µM) it was 88.5% (active).
Consider `O=C(Nc1ccccc1)OCCCCl`, for which the growth inhibition in assay [1] (setting [7]) was -7%; in assay [1] (setting [8]) it was -4%; in assay [1] (at 50.0 µM), 9.1%; in assay [2] (setting [7]), -7%; in assay [2] (setting [8]), 1%; in assay [2] (at 50.0 µM), -13.3%. Further, the growth inhibition is -16% in assay [3] (setting [7]); 25% in assay [3] (setting [8]); 30.6% in assay [3] (at 50.0 µM); 25% in assay [4] (setting [7]); -7% in assay [4] (setting [8]); 64.3% in assay [4] (at 50.0 µM). Further, the growth inhibition was -19% in assay [5] (setting [7]); -19% in assay [5] (setting [8]); 7.3% in assay [5] (at 50.0 µM); -23% in assay [6] (setting [7]); -8% in assay [6] (setting [8]); 12.4% in assay [6] (at 50.0 µM).
Turning to `Oc1ccc(Cc2cccc(Br)c2)c(O)c1`, the growth inhibition in assay [1] (setting [7]) was -2%; in assay [1] (setting [8]) it was 99% (active); in assay [1] (at 50.0 µM), 99.3% (active); in assay [2] (setting [7]), -4%; in assay [2] (setting [8]) it was 99% (active); in assay [2] (at 50.0 µM), 99.3% (active). The growth inhibition in assay [3] (setting [7]) is -2%; in assay [3] (setting [8]) it was 99% (active); in assay [3] (at 50.0 µM), 99.3% (active); in assay [4] (setting [7]), -9%; in assay [4] (setting [8]), 99% (active); in assay [4] (at 50.0 µM) it was 99.2% (active). For the same molecule, the growth inhibition in assay [5] (setting [7]) is -3%; in assay [5] (setting [8]), 99% (active); in assay [5] (at 50.0 µM), 99.4% (active); in assay [6] (setting [7]), -3%; in assay [6] (setting [8]) it was 99% (active); in assay [6] (at 50.0 µM), 99.2% (active).
